Hits are enriched below; roughly 10% of the tested compounds scored in any of these assays.
IMPase inh – membrane-permeable compound that blocks inositol monophosphatase. CHO-M1 cells, IP1 accumulation, HTRF TR-FRET ratio. inhibition (IP1 accumulation), % at 46.1 µM. AID 901. 120,000 tested, under 10 active; active = well fitted curve in the direction sought with a large enough effect in the signal ratio, not every such curve was filed as active; inconclusive = small, poorly fitted or top-dose-only effect, or a change in a side signal; inactive = no such curve, though single readings can be large or run the other way; the % refers to the signal ratio;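 note: cells stimulated with carbachol in lithium chloride buffer; higher means more IMPase inhibition seen as more IP1 and lower FRET ratio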
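Carbachol-driven Gq signalling in CHO-M1 cells (2000/well) generates IP1. Compounds that block IMPase raise IP1 and so reduce the FRET signal from Eu-anti-IP1 and d2-IP1 after a 10 min room-temperature lysis.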
ALDH1A1 inh – ALDH1A1 (human) enzyme inhibition | P00352 | Purified ALDH1A1, NADH fluorescence, propionaldehyde substrate | Potency, µM (series often up to 75.3 µM), most hits filed as inhibitors | hit rate 7.3% among 220,000 | AID 1030
Target sequence (P00352 whole entry, looked up): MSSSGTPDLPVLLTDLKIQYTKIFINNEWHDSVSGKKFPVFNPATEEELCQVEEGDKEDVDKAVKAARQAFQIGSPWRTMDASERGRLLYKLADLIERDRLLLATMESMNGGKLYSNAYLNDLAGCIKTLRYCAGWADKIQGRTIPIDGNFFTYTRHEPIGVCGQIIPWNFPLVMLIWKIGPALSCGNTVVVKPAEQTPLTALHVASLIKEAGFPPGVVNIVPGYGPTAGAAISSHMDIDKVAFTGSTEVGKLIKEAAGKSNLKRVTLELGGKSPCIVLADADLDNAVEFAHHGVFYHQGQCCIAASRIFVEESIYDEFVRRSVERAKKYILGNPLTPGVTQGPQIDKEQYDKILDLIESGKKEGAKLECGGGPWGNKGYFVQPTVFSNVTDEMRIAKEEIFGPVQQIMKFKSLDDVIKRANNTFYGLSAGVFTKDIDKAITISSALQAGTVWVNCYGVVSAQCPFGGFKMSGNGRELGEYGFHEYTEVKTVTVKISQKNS
HPGD inh – HPGD (human) dehydrogenase inhibition; P15428; purified HPGD, NADH fluorescence kinetic, PGE2 substrate; Potency, µM, actives largely listed as inhibitors; hit rate 4.3% among 150,000
Target sequence (P15428 whole entry, looked up): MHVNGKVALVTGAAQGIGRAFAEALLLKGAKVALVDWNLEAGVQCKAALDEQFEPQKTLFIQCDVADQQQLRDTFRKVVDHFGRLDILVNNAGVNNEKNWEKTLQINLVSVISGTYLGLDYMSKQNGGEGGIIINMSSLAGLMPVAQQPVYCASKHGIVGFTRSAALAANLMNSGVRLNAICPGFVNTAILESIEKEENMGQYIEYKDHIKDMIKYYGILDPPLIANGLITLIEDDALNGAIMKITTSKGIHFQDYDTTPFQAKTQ
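20 nM HPGD preincubated 15 min at room temperature with compound in 50 mM Tris-HCl pH 8, 0.01% Tween 20. Started with 1 mM NAD+ and 30 uM prostaglandin E2; NADH fluorescence (360/450 nm) read 5 times over 30-s intervals, last minus first.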
Luc counter – blocks Kinase-Glo luciferase, a counter-screen artifact. Q27757. hit rate 0.28% among 200,000. Kinase-Glo luciferase, ATP luminescence, 8 min. Potency, µM (top dose mostly 38.3 µM), actives largely listed as inhibitors. AID 1379; active = well fitted inhibition curve with a large enough effect; inconclusive = small, poorly fitted or top-dose-only effect; note: nearly all actives have a fitted effect of over 60% in size
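Recombinant Kinase-Glo luciferase, 10 uM ATP (linear range), luciferin; imidazole pH 7.2 / KCl / MgCl2 / Tween / BSA buffer; 8 min RT; luminescence.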
Lamin A splicing – LMNA splicing modulation | HeLa LMNA splicing GFP/RFP minigene ratio, 48 h | hit rate 0.01% among 200,000 | AID 1487 | Potency, µM (series often up to 46.1 µM), actives largely listed as inhibitors; active = well fitted inhibition curve with a large enough effect in the signal ratio, with a control signal flat, not every such curve was filed as active; inconclusive = small, poorly fitted or top-dose-only effect, or effect the other way, or a change in a side signal; the % refers to the signal ratio
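S3 HeLa cells stably expressing lamin A-EGFP splicing minigene plus DsRed2, 600 cells/well, 48 h compound exposure at 37C. Laser-scanning cytometry; analysed as GFP (500-530 nm)/RFP (575-640 nm) total intensity ratio; 0.5% DMSO vehicle.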
PNC inhibitor – blocks assembly of the perinucleolar compartment | activity change (PNC), negative = inhibition, % at 10 µM | PC3M PTB-GFP, PNC prevalence imaging, 16 h; stronger effect = lower value | hit rate 3.1% among 140,000 | AID 2417;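 active = readout at or below -70, meaning at least 70% loss of cells showing the perinucleolar compartment, a nuclear body marking cancer cells; inconclusive = readout between -30 and a set limit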
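Compounds are pinned in duplicate onto adhered PC3M cells stably expressing GFP-tagged PTB and incubated 16 h at 37 C. Cells are then fixed, nuclei stained with Hoechst, and PNC-positive cells counted.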
Numbers stand for hits; i = inactive; ? = inconclusive; nt = not tested or not shown; [ ] = dose if it differs, or a comment. Unless noted, calls come from the whole dose curve; as a rule, active = well fitted inhibition curve with a large enough effect (not every such curve was filed as active); inconclusive = small, poorly fitted or top-dose-only effect, or another doubt; inactive = no such curve, though single readings can be large or run the other way.

SMILES	IMPase inh	ALDH1A1 inh	HPGD inh	Luc counter	Lamin A splicing	PNC inhibitor
CCN1C(C)=C(C(=O)OC)C(c2ccccc2)N2C(=O)[C@@]3(C(=O)OC)O[C@@]12C1C(=O)N(C)C(=O)C13 (some centres undefined)	nt	i[13.5 µM]	nt	nt	nt	nt
O=C1C(CCCNC(=S)NCc2ccccc2)NC(=S)N1Cc1ccccc1 (centres undefined)	nt	32µM	?	i	i	i
COc1ccc(OC)c(NC(=O)N(C)CCc2c(C)nn(C)c2C)c1	nt	nt	nt	nt	i	nt
CC(C)CCNC(=S)Nc1ccc2nc3n(c(=O)c2c1)CCCCC3	i	?	4.47µM	i	?	i
O=C(COc1ccc(Cl)cc1)Nc1ccc2nc(SCC(=O)N3CCOCC3)sc2c1	nt	nt	nt	nt	i	nt
COc1ccc(CNC(=O)COC(=O)c2ccccn2)cc1	nt	25µM	nt	i	i	nt
COc1ccc(C2CC(=O)c3c(C)nc(N4CCN(Cc5ccccc5)CC4)nc3C2)cc1OC (centres undefined)	?	25.1µM	i	i	?	i
Cc1cccc(N2CCN(CCCNC(=O)Cn3ncc4c([nH]c5ccccc54)c3=O)CC2C)c1 (centres undefined)	nt	nt	nt	nt	i	nt
O=S(=O)(Nc1nc2c(s1)CCCC2)c1ccc(Br)cc1	i	12.6µM	i	i	?	i
CCc1nc2sc3ccccc3c(=O)c2c(=O)n1CCOC	i	?	i	i	i	i
COc1ccc(CCNC(=O)c2ccncc2)cc1OC	i	i	i	i	i	i
CC1(C)CC(=O)C(C=Nc2ccc3cn[nH]c3c2)=C(O)C1	i	14µM	i	i	i	i
CCN(CC)C(=O)C1CCCc2c1[nH]c1ccc(Cl)cc21 (centres undefined)	i	i	i	i	?	-93
CCN(CC)S(=O)(=O)c1ccc(-c2csc(C)n2)cc1	nt	25.1µM	nt	nt	nt	nt
CCN(CC)CCCNC(=O)CN1C(=O)CCn2nc(-c3cn(C)c4ccccc34)cc21	nt	nt	nt	nt	i	nt
Cc1ccc2[nH]c3c(c2c1)CN(C(=O)CN1CCN(Cc2ccc4c(c2)OCO4)CC1)CC3	i	?	i	i	i	i
CC(C)(C)NC(=O)C(c1ccncc1)N(C(=O)Cn1nnc(-c2ccc(F)cc2)n1)c1ccc(F)cc1 (centres undefined)	nt	i	nt	i	i	nt
CC(C)(C)c1ccc(S(=O)(=O)O/N=C2/CCCCC2c2ccc([N+](=O)[O-])cc2[N+](=O)[O-])cc1 (centres undefined)	i	5.62µM	i	i	i	i
CN=c1scc(-c2ccco2)n1/N=C/c1ccc(O)c(O)c1	nt	28µM	nt	i	i	nt
Cc1cc[n+](CC(=O)c2cccs2)cc1	i	i	i	i	i	i
CCN(CC)C(=O)c1ccc2c(=O)n(CCOC)c(=S)[nH]c2c1	i	11.2µM	14.1µM	i	i	i
O=C(COC(=O)Cc1ccccc1F)Nc1ccc(Cl)cn1	nt	12.6µM	nt	i	?	nt
Cc1ccc(-n2nc(C)c3c(C)cc(=O)n(CC(=O)NCc4ccc(OC(C)C)cc4)c32)cc1	nt	nt	nt	nt	i	nt
Cc1cc(C)nc(SCc2ccc(C(=O)NN=C3C4CC5CC(C4)CC3C5)cc2)n1	nt	3.55µM	i	i	i	i
COc1ncc2nc(-c3cccs3)c(=O)n(-c3ccccc3)c2n1	nt	?	?	i	nt	nt
SMILES	IMPase inh	ALDH1A1 inh	HPGD inh	Luc counter	Lamin A splicing	PNC inhibitor
COc1cc(C)c(NC(=S)Nc2cccc(Cl)c2)cc1OC	i	?	i	i	i	i
COc1cc(C(c2sc3nc(C)nn3c2O)N2CC(C)CC(C)C2)cc(OC)c1OC (centres undefined)	i	14µM	i	i	i	i
CCOc1cccc(C2c3c(oc4ccccc4c3=O)C(=O)N2c2nc(C)c(C(=O)OC)s2)c1 (centres undefined)	i	nt	nt	nt	nt	nt
Cc1ccc(C2(CCNCc3ccc(N(C)C)cc3)CCOC(C(C)C)C2)cc1 (centres undefined)	nt	25.1µM	nt	i	i	nt
Cn1c(=O)c2c(SCc3cccnc3)nc(CC(C)(C)C)nc2n(C)c1=O	i	0.89µM	i	i	?	?
Cc1ccc(S(=O)(=O)/N=C2\SC(CC(=O)Nc3ccc(F)cc3)C(=O)N2c2ccccc2)cc1 (centres undefined)	nt	5.6µM	i	i	i	i
COc1ccc(C(=O)N2CCC3(CCN(Cc4ccccc4OC)CC3)CC2)cc1	nt	i	i	i	nt	nt
C[C@@H]1CC[C@@]2(OC1)OC1CC3C4CC=C5CC(O)CCC5(C)C4CCC3(C)C1[C@@H]2C (some centres undefined)	nt	i	i	i	nt	nt
CC(/C=C\C=C\c1ccccc1)=N\NC(=O)c1cncc(Br)c1	nt	22µM	nt	i	i	nt
O=[N+]([O-])c1ccc(N/N=C2/CCCCC2c2ccccn2)cc1 (centres undefined)	i	0.0447µM	i	i	i	i
O=C(CSc1nnc2scc(-c3ccc(Cl)cc3)n12)Nc1ccccc1F	i	nt	nt	nt	nt	nt
CC(=O)OC(C)C	nt	i	i	nt	nt	nt
O=c1cc(O)c2c(=O)n(-c3ccccc3)c3c(c2o1)CCCCCC3	nt	i	i	i	i	-88
O=C(O)C1CCCCN1S(=O)(=O)c1ccc(Cl)s1 (centres undefined)	i	15.8µM	i	i	i	i
COc1ccc(CNc2oc(COc3ccc(Cl)cc3)nc2C#N)cc1	i	i	i	i	?	i
O=C1OC(/C(=C\Nc2cc(Cl)ccc2O)[N+](=O)[O-])c2ccccc21 (centres undefined)	nt	14µM	nt	i	i[9.22 µM]	nt
CCC(=O)N1CCc2cc(S(=O)(=O)NCCN3CCC(C)CC3)ccc21	i	i	i	i	i	i
COc1ccc(NC(=O)c2ccccc2F)cc1Cl	i	i	?	i	i	i
O=C(c1cccnc1)N1CCc2ccccc21	i	i	i	i	i	i
CCc1[nH]c(=S)c(C#N)c2c1CCCC2	nt	?	20µM	i	i	i
CCC(=O)/C=C1\Sc2ccc(OC)cc2N1CC	i	?	28µM	i	i	i
CCc1cccc(C)c1NC(=O)c1cc(S(=O)(=O)NCc2ccccc2Cl)ccc1F	nt	nt	nt	nt	i	nt
CCOCC(=O)Nc1cc(C(=O)Nc2cc(C)cc(C)c2)ccc1Cl	nt	i	nt	11.2µM	i	nt
CO/N=C/c1ccc(N2CCCC2)c([N+](=O)[O-])c1	nt	?	nt	i	?	nt
Cc1ccc2nc3c(cc(C(=O)NCC4CCCO4)c(=N)n3C(C)C)c(=O)n2c1 (centres undefined)	i	nt	nt	nt	nt	nt
SMILES	IMPase inh	ALDH1A1 inh	HPGD inh	Luc counter	Lamin A splicing	PNC inhibitor
O=C(c1ccco1)[C@@H]1[C@@H]2C(=O)N(c3ccc(F)cc3)C(=O)[C@@H]2C2c3ccccc3C=CN21 (some centres undefined)	i	13µM	32µM	i	i	i
O=C(NN1C(=O)C2C3C=CC(C3)C2C1=O)c1ccncc1 (centres undefined)	nt	i	i	i	i	-113.4
Cn1c(SCc2ccccc2)nnc1C1CCCNC1 (centres undefined)	i	i	i	i	i	-107
COc1ccc(OC)c(-n2c(SCC(=O)N3CCc4ccccc43)nc3c(c2=O)SCC3)c1	i	i	i	i	i	i
Cc1cc(C)cc(NC(=O)c2cc(S(=O)(=O)N3CCC(C)CC3)cn2C)c1	nt	nt	nt	nt	i	nt
Cc1ccc(NCc2nnc(SCC(=O)N3CCc4ccccc43)n2C)cc1	i	8.9µM	i	i	i	i
O=C(c1nc2ccccn2c1CN1CCC(Cc2ccccc2)CC1)N1CCCC1	nt	11µM	nt	i	nt	nt
O=c1nc2ccccc2c(NS(=O)(=O)c2ccccc2)n1-c1ccccc1	i	0.891µM	i	i	i	i
COc1cc(C(=O)Nc2ccc3c(c2)N(C(=O)CCN(C)C)c2ccccc2CC3)cc(OC)c1OC	nt	i	nt	i	?	nt
CCN(CC)C(=O)N1CCn2c(nc3ccccc32)C1	i	i	i	i	i	i
O=C(COc1ccccc1)NCc1cccs1	i	i	i	i	i	?
O=S(=O)(/C=C/c1ccccc1)Nc1ccc(N2CCOCC2)cc1	i	?	i	i	i	i

Source: PubChem BioAssay
